What all share (experiment): DAPPL (digital affinity profiling via proximity ligation, sequencing); 10 mM Tris-HCl pH 7.5, 50 mM NaCl, 1 mM DTT, 4% glycerol, room temperature, 30 min; GST-TFs on glutathione beads, 16-mer random dsDNA library, 0.1% formaldehyde crosslink after washing; high values mean tight binding
In one assay the target is T1, FLI1 (Homo sapiens, UniProt Q01543 1-452).
T1 sequence: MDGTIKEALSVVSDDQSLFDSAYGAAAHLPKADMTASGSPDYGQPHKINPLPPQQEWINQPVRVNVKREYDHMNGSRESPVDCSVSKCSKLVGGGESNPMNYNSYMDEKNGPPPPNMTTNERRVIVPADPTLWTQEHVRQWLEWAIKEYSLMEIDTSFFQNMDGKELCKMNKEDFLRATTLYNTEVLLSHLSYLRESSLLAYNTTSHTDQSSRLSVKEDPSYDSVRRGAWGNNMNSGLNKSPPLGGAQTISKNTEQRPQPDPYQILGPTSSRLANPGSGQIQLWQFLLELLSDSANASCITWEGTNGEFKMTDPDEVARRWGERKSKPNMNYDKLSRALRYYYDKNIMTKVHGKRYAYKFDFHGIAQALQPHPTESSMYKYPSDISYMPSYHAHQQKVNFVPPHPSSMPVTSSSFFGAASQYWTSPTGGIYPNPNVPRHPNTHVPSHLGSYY
The following applies: protein: recombinant; tags: N-terminal GST; dsDNA, one strand shown. Summed up: (§1)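 After expression in yeast as GST fusions, human transcription factors were bound to glutathione beads, DNA-barcoded and mixed with a tag-only sample. The pools were incubated with 200 nmole of a 16-mer random double-stranded DNA library in Tris/NaCl/DTT/glycerol buffer (30 min, room temperature), washed and crosslinked with 0.1% formaldehyde. Proximity ligation with BsaI/T4 ligase ran for 1 h at 37 °C, before PCR amplification and sequencing on an Illumina NextSeq500. Binding signal is a hexamer's read frequency for a factor divided by its frequency for the tag-only sample.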

A further assay concerns the target T2, ELK1 (Homo sapiens, UniProt P19419 1-428).
T2 sequence: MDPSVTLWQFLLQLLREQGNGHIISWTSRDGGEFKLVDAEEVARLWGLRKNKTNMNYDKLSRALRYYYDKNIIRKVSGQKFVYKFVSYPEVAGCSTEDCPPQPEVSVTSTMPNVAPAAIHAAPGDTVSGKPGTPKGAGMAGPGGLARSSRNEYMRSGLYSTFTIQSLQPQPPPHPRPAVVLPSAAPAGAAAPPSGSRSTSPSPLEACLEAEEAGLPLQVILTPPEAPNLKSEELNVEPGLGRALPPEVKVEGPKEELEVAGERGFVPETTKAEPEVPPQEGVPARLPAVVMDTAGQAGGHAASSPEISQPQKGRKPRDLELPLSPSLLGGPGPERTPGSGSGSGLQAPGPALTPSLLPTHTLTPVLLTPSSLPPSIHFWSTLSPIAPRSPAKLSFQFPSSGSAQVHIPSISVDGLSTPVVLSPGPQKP
To be noted: protein: recombinant; tags: N-terminal GST; dsDNA, one strand shown. Summed up:
as §1

The target of a further assay is T3, GABPA (Homo sapiens, UniProt Q06546 1-454).
T3 sequence: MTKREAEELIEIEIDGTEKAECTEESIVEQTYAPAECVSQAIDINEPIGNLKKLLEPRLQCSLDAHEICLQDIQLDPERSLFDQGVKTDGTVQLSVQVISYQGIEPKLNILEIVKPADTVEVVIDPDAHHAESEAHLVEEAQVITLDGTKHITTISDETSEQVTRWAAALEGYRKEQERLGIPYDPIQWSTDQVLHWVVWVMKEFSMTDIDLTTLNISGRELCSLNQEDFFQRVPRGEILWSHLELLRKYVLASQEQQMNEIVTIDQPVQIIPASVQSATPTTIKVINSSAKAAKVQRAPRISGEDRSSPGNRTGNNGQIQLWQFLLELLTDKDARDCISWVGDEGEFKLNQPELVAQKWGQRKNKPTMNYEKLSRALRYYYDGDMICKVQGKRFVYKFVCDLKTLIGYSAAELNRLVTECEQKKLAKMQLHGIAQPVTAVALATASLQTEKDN
To be noted: protein: recombinant; tags: N-terminal GST; dsDNA, one strand shown. Summed up:
as §1

The next assay concerns the target T4, ERG (Homo sapiens, UniProt P11308 1-479).
T4 sequence: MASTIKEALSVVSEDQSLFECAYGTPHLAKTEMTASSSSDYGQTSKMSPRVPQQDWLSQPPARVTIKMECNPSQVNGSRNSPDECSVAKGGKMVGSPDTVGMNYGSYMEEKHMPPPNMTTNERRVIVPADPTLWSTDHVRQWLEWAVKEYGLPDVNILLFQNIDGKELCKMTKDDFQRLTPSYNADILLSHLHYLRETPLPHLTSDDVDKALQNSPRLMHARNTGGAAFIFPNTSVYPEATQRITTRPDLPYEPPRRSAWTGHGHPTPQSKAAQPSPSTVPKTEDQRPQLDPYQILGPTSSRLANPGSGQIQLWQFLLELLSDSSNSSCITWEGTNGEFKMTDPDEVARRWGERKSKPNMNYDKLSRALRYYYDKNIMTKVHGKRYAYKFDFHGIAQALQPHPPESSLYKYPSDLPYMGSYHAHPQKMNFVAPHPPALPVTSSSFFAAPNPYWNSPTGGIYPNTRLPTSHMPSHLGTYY
To be noted: protein: recombinant; tags: N-terminal GST; dsDNA, one strand shown. Summed up:
as §1

In another assay the target is ELF1 (Homo sapiens, UniProt P32519 1-619). The following applies: protein: recombinant; tags: N-terminal GST; dsDNA, one strand shown. A digest of the protocol: as §1
ELF1, sequence (P32519 whole entry): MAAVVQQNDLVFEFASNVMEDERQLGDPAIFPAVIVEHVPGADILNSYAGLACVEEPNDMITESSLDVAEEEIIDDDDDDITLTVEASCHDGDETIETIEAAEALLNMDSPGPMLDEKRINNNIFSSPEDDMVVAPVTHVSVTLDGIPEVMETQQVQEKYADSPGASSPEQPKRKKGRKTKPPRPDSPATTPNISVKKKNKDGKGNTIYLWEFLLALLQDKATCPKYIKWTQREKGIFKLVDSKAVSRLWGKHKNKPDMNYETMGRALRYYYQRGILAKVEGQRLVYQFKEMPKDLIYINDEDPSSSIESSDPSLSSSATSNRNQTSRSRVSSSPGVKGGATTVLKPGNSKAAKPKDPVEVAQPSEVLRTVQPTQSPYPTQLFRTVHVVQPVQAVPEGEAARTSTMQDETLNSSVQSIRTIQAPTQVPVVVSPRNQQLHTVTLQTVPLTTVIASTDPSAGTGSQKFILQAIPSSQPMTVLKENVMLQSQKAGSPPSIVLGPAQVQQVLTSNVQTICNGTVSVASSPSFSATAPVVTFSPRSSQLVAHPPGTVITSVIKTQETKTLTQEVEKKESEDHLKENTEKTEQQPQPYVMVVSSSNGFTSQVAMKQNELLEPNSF
For another assay, the target named is T5, EHF (Homo sapiens, UniProt Q9NZC4 1-300).
T5 sequence: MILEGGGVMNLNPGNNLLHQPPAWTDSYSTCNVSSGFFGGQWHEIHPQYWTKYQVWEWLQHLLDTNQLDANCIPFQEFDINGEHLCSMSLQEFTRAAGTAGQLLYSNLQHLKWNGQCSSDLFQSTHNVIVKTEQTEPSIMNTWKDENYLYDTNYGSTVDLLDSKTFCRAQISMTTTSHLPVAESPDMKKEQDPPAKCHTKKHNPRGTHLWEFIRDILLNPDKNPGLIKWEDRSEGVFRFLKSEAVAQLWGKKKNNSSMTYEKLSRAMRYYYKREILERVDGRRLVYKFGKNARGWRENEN
The following applies: protein: recombinant; tags: N-terminal GST; dsDNA, one strand shown. Summed up: as §1

The target in the next assay is SPI1 (Homo sapiens, UniProt P17947 1-270). The following applies: protein: recombinant; tags: N-terminal GST; dsDNA, one strand shown. A digest of the protocol: as §1
The next assay addresses SPIB (Homo sapiens, UniProt Q01892 1-262). To be noted: protein: recombinant; tags: N-terminal GST; dsDNA, one strand shown. Summed up:
as §1

The target of another assay is T6, ELK3 (Homo sapiens, UniProt P41970 1-407).
T6 sequence: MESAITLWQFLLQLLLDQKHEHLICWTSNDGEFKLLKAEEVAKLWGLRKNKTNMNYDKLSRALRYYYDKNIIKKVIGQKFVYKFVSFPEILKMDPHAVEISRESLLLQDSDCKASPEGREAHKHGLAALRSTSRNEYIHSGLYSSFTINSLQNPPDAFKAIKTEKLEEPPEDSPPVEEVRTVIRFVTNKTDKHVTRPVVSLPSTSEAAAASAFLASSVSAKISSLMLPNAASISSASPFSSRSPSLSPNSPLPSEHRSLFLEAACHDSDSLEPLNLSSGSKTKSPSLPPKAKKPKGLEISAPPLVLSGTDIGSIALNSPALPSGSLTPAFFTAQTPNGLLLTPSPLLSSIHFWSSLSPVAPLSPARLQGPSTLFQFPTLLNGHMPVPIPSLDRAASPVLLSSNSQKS
The following applies: protein: recombinant; tags: N-terminal GST; dsDNA, one strand shown. Summed up:
as §1

The target in another assay is ETV5 (Homo sapiens, UniProt P41161 1-510). To be noted: protein: recombinant; tags: N-terminal GST; dsDNA, one strand shown. Summed up:
as §1

Another assay concerns the target HSF1 (Homo sapiens, UniProt Q00613 1-529). The following applies: protein: recombinant; tags: N-terminal GST; chain copies: 3; dsDNA, one strand shown. Summed up: as §1
Another assay has as its target T7, SPIC (Homo sapiens, UniProt Q8N5J4 1-248).
T7 sequence: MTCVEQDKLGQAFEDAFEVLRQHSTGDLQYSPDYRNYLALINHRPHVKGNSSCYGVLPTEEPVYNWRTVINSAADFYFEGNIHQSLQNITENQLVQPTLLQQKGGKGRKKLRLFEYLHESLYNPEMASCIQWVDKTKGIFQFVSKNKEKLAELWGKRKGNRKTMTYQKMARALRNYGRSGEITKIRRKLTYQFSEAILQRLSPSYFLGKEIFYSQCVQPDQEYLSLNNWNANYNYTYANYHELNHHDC
To be noted: protein: recombinant; tags: N-terminal GST; dsDNA, one strand shown. A digest of the protocol: as §1

A further assay has as its target ELF4 (Homo sapiens, UniProt Q99607 1-663). The following applies: protein: recombinant; tags: N-terminal GST; dsDNA, one strand shown. Summed up: as §1
For another assay, the target named is T8, ELK4 (Homo sapiens, UniProt P28324-2 1-405).
T8 sequence: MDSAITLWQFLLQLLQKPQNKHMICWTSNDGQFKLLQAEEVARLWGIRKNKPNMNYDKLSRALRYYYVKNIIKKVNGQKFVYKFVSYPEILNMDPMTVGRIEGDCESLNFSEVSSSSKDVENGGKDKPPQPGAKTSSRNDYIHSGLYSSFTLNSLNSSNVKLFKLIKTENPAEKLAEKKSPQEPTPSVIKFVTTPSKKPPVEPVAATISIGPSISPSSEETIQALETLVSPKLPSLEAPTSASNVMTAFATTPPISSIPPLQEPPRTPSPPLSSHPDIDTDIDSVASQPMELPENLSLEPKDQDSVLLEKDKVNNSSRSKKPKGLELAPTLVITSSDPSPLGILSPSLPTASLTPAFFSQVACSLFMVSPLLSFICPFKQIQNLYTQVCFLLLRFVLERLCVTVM
To be noted: protein: recombinant; tags: N-terminal GST; dsDNA, one strand shown. Summed up:
as §1

A further assay deals with T9, ETV2 (Homo sapiens, UniProt O00321 1-342).
T9 sequence: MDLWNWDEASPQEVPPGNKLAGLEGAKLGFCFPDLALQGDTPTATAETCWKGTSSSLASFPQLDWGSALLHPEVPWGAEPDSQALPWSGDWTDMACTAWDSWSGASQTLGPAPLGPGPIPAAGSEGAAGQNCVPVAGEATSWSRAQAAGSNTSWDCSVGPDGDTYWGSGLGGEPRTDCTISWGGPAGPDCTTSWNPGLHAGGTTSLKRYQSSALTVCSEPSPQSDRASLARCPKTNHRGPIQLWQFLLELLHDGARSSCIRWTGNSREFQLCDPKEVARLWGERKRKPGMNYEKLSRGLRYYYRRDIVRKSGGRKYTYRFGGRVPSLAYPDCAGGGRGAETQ
The following applies: protein: recombinant; tags: N-terminal GST; dsDNA, one strand shown. Summed up: as §1

The target in a further assay is T10, ELF3 (Homo sapiens, UniProt P78545 1-371).
T10 sequence: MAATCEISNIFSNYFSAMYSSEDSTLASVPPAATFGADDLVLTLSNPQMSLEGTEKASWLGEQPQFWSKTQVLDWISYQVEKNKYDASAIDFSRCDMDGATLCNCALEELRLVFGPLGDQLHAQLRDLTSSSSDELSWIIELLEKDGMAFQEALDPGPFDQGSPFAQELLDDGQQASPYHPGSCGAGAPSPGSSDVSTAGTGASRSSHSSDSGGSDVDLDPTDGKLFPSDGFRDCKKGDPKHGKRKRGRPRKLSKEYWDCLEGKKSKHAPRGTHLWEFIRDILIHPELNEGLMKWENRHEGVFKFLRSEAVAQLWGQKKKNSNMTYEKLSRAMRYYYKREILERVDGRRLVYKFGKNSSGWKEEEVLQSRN
To be noted: protein: recombinant; tags: N-terminal GST; dsDNA, one strand shown. Summed up:
as §1

A further assay concerns the target CRX (Homo sapiens, UniProt O43186 1-299). The following applies: protein: recombinant; tags: N-terminal GST; dsDNA, one strand shown. A digest of the protocol: as §1
The target in another assay is ETV1 (Homo sapiens, UniProt P50549 1-477). To be noted: protein: recombinant; tags: N-terminal GST; dsDNA, one strand shown. A digest of the protocol: as §1
ETV1, sequence (P50549 whole entry): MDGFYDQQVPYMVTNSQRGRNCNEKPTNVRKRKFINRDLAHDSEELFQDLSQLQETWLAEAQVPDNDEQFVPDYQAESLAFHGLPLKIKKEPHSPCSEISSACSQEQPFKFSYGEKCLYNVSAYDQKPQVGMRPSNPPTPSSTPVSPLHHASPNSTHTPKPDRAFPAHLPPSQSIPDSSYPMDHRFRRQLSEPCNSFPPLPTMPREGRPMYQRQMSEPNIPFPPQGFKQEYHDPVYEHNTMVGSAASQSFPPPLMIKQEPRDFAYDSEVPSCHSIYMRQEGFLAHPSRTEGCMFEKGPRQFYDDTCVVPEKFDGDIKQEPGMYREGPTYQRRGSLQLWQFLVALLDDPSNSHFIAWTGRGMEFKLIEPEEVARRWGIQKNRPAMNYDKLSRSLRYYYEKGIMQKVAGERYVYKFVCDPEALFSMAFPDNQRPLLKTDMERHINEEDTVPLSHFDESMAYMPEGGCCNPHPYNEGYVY

ETV5, sequence (P41161 whole entry): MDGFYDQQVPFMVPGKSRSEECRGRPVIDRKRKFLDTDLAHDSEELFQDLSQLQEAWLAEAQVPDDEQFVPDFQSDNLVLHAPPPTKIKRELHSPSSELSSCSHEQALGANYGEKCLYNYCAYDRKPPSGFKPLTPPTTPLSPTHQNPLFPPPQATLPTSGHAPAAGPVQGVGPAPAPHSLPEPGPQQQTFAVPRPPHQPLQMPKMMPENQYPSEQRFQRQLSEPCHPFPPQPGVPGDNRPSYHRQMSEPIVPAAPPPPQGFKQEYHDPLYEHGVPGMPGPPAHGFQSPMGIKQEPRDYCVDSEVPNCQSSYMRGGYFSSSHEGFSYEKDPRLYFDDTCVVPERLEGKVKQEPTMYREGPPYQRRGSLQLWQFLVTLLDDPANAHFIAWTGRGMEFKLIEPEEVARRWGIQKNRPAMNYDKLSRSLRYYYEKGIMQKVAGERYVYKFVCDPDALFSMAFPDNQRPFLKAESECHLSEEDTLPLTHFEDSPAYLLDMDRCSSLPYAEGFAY
ELF4, sequence (Q99607 whole entry): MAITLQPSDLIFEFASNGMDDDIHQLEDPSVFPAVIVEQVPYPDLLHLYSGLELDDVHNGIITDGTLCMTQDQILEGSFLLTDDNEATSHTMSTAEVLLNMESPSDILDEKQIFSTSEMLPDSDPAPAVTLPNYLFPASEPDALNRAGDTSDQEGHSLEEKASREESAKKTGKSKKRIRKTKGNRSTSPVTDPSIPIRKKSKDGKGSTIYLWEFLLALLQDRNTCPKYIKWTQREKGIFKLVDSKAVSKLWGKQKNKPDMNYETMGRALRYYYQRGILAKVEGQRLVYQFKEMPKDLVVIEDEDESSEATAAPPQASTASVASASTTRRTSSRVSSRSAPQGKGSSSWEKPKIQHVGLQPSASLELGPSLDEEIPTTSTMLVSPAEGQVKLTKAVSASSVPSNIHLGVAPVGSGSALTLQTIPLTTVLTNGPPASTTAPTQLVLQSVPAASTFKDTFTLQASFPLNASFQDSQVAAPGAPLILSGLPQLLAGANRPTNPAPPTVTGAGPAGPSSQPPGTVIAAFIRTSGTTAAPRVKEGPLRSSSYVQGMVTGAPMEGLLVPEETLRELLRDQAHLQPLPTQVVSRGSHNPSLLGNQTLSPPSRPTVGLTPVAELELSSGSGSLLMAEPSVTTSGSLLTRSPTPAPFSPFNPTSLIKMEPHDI
CRX, sequence (O43186 whole entry): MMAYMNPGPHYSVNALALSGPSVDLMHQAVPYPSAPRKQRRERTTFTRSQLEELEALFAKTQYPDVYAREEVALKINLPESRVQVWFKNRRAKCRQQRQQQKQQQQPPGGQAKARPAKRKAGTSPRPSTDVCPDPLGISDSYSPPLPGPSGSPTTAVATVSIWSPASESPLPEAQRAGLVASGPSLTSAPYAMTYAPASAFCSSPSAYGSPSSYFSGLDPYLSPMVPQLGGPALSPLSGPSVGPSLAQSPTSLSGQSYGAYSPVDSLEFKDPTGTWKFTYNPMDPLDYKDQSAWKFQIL
SPIB, sequence (Q01892 whole entry): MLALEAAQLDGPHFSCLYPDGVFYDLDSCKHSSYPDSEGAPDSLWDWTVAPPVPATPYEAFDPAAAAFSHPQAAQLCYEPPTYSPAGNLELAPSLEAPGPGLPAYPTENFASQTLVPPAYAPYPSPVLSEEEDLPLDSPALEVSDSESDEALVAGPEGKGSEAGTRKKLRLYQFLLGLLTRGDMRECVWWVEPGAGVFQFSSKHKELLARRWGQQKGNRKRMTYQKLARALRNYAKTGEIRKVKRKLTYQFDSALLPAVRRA
HSF1, sequence (Q00613 whole entry): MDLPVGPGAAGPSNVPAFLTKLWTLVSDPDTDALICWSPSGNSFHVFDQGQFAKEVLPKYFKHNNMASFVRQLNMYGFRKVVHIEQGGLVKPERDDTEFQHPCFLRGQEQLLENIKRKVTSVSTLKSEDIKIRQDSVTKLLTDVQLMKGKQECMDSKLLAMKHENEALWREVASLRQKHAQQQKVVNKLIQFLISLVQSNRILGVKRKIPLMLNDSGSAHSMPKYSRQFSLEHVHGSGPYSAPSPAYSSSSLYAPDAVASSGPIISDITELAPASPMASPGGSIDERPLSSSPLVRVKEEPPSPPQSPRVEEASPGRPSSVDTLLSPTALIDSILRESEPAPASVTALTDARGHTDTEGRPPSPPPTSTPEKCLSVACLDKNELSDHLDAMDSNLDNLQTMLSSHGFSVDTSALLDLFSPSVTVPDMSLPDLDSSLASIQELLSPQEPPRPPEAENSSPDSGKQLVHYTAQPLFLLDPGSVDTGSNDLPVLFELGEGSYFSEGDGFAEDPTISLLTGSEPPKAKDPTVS

As to TAATGT, the binding signal was 1.15 fold enrichment (6-mer frequency, TF over GST control) with FLI1; 1.02 fold enrichment (6-mer frequency, TF over GST control) with ELK1; 1.08 fold enrichment (6-mer frequency, TF over GST control) with GABPA; 1.09 fold enrichment (6-mer frequency, TF over GST control) in the assay with ERG; 1.11 fold enrichment (6-mer frequency, TF over GST control) with ELF1; 1.07 fold enrichment (6-mer frequency, TF over GST control) with EHF. The binding signal was 1.06 fold enrichment (6-mer frequency, TF over GST control) in the assay with SPI1; 1.05 fold enrichment (6-mer frequency, TF over GST control) in the assay with SPIB; 1.09 fold enrichment (6-mer frequency, TF over GST control) with ELK3; 1.14 fold enrichment (6-mer frequency, TF over GST control) with ETV5; 1.19 fold enrichment (6-mer frequency, TF over GST control) with HSF1; 1.21 fold enrichment (6-mer frequency, TF over GST control) in the assay with SPIC. The binding signal is 1.11 fold enrichment (6-mer frequency, TF over GST control) in the assay with ELF4; 1.19 fold enrichment (6-mer frequency, TF over GST control) with ELK4; 1.08 fold enrichment (6-mer frequency, TF over GST control) with ETV2; 1.04 fold enrichment (6-mer frequency, TF over GST control) with ELF3; 1.5 fold enrichment (6-mer frequency, TF over GST control) with CRX; 1.16 fold enrichment (6-mer frequency, TF over GST control) with ETV1.

The record behind these values is paper PMC7862700, “An all-to-all approach to the identification of sequence-specific readers for epigenetic DNA modifications on cytosine”.
